Source: PubChem BioAssay (several laboratories)
BJeLR lethal: BJeLR cell viability loss. 300,000 compounds, 0.17% hits. BJeLR (HRASV12) viability, CellTiter-Glo ATP luminescence, 48 h. inhibition, % (no concentration beside the values); in the data active = inhibition above about 50%
SSB-PriA inh: K. pneumoniae PriA-SSBct interaction inhibition; AlphaScreen SSBct-PriA binding, biotinylated peptide; 430,000 compounds, 0.6% hits; inhibition, % at 33 µM; in the data active = inhibition mostly above about 37%, no sharp cut-off; inactive = mostly below about 20%
PrP UTR inh: inhibition of PrP 5' UTR reporter expression | cell-based PrP 5' UTR mRNA reporter, plate reader | inhibition, % (concentration not given with the values) | 340,000 compounds, 0.35% hits; in the data active = inhibition above about 52%
PfHsp40 yeast: restores yeast growth despite PfHsp40 toxicity; S. cerevisiae expressing PfHsp40, growth rescue, ATP luminescence; growth rescue, % at 12.5 µM; 340,000 compounds, 0.68% hits; in the data active = growth rescue above about 28%, passing the limit was not always enough;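 note: yeast W303a lacking pdr1 and pdr3 grown in galactose medium; growth measured after three days at 30 °C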
PrPC surface inh: reduces human prion protein on the cell surface; P04156; cell surface PrPC, TR-FRET read-out; inhibition, % at 13.8 µM; 370,000 compounds, 0.43% hits; AID 720596; in the data active = inhibition above about 24%
Y pestis TopoI: Y. pestis Topo-I inhibition via cleavage products | Y. pestis Topo-I cleavage product accumulation, plate reader | activity, % at 10 µM | 360,000 compounds, 0.064% hits | AID 504884; in the data active = activity above about 50%, passing the limit was not always enough
A number is an active result; – = inactive; · = no result shown. In the library only some 1.7% were active in any assay of this set; here they are far more common.

SMILES	BJeLR lethal	SSB-PriA inh	PrP UTR inh	PfHsp40 yeast	PrPC surface inh	Y pestis TopoI
Cc1sc(NC(=O)/C=C/c2ccc([N+](=O)[O-])cc2)nc1-c1ccccc1	·	–	·	·	·	·
C[C@](O)(CNC(=O)Cc1ccccc1Cl)c1ccco1	·	–	·	·	·	·
O=Nc1c2cc(-c3ccccc3)[nH]nc-2c2ccccc12	69	–	–	–	–	–
Cn1nc(-c2cccc(NC(=O)c3cccnc3)c2)ccc1=O	·	–	·	·	·	·
O=[N+]([O-])c1cc([N+](=O)[O-])c2ncccc2c1	·	63.0	·	·	·	·
CCC(C)c1ccc(O)c(NC(=S)NC(=O)c2cccnc2)c1 (stereo not drawn)	–	–	–	53.6	–	–
O=C(NCCC(=O)N1CCCCC1)c1ccc(Br)cc1	–	–	–	–	–	–
O=C1C=C(O)c2c(O)cc(O)c(O)c2C1=O	–	–	–	247.5	–	–
Cc1ccc(N2CC(C(=O)NCCCn3ccnc3)CC2=O)cc1 (stereo not drawn)	–	–	–	–	–	–
O=S(=O)(/C=C/c1ccccc1)NC1CCCCCCC1	–	–	–	69.6	–	–
C=CCOc1ccc(C2C(=C(O)c3ccc(F)cc3)C(=O)C(=O)N2CCCN(C)C)cc1 (stereo not drawn)	·	–	·	·	·	·
Cc1cc(C)nc(SCc2cc(=O)c(OC(=O)c3ccc(S(=O)(=O)N4CCCC4)cc3)co2)n1	–	–	–	129.7	–	–
CN1C=CC=C/C1=C(/C#N)c1nc(-c2ccccc2)cs1	·	99.0	·	·	·	·
c1cc2c(s1)CCN(C1CNC1)C2	·	–	·	·	·	·
O=C(COc1ccc(Cl)cc1)Nc1nnc(SCc2cccc(C(F)(F)F)c2)s1	·	–	·	·	·	·
O=C(NCCC(=O)N1CCCCCCC1)c1ccc(Br)cc1	·	–	–	70	–	–
FC(F)Oc1ccc(NC(=S)NCc2ccccc2)cc1	–	–	–	–	–	–
COC(=O)N1CCc2ccc(F)cc2[C@@H]1C(=O)NCc1ccc2c(c1)OCO2	·	–	·	·	·	·
CNc1ccc(C=C2C=Cc3ccccc32)cc1	·	–	–	172.4	–	–
O=C(c1ccccc1)N1CCCc2cc(NS(=O)(=O)CCOc3ccccc3)ccc21	·	35	·	·	·	·
Cc1cc(C)n(-c2nc(-c3ccccc3)c3cc(Cl)ccc3n2)n1	·	–	·	·	·	·
CCCCCCCNC(=O)C1(CC2CC(c3cccc(Br)c3)=NO2)CCN(C(=O)C2CCCC2)CC1 (stereo not drawn)	–	–	–	–	–	60
CN(C)S(=O)(=O)c1ccc(C(=O)NCC[C@H](O)c2ccco2)cc1	·	–	·	·	·	·
Cc1cc(C(=O)CCl)c(C)n1CCc1ccc(Cl)cc1	–	40.8	–	–	–	–
O=C(Nc1ccccc1-c1nnn(CC(=O)N2CCOCC2)n1)c1ccccc1F	–	–	–	42	–	–
SMILES	BJeLR lethal	SSB-PriA inh	PrP UTR inh	PfHsp40 yeast	PrPC surface inh	Y pestis TopoI
O=C1CSC(=NN=Cc2ccccc2OS(=O)(=O)c2ccccc2)N1	·	–	·	·	·	·
O=C(CC1CSc2nc3c(c(=O)n21)CCC3)N1CCc2ccccc21 (stereo not drawn)	·	–	·	·	·	·
CCc1ccc(NC(=O)COC(=O)/C=C/c2c(C)nn(C3CCS(=O)(=O)C3)c2Cl)cc1 (stereo not drawn)	–	–	–	59	–	–
O=C(Nc1cc(S(=O)(=O)N2CCOCC2)ccc1Cl)C(=O)c1c(-c2ccccc2)cc2ccccn12	–	–	–	66.4	–	–
Cc1ccc(-c2oc3ccccc3c(=O)c2O)cc1	–	–	–	–	–	–
CSc1ccc([C@@H](O)CNC(=O)c2ccco2)cc1	·	–	·	·	·	·
CC(=O)N(c1ccccc1)c1c(F)c(F)c(F)c(F)c1F	–	–	–	34	–	–
O=C(Nc1ccc2cn[nH]c2c1)C1CN(C(=O)c2cccs2)C1	·	–	·	·	·	·
COc1ccc(N2CCN(C(=O)NC3CCCCC3)CC2)cc1	–	–	–	–	–	–
CS(=O)(=O)N1C2CCC1CC(NC(=O)c1ccc(Br)o1)C2 (stereo not drawn)	·	–	·	·	·	·
COc1ccc(Cl)cc1S(=O)(=O)N1CCN(c2cc(C(F)(F)F)ncn2)CC1	·	–	·	·	·	·
C[C@@]12CCC3[C@@](CCC4[C@@]3(C)CCC[C@@]4(C)C(=O)NCc3ccccc3)(CC1=O)C2 (stereo partly drawn)	·	–	–	346	–	–
Cc1noc(CNS(=O)(=O)c2ccc(Br)s2)n1	·	–	·	·	·	·
CN(C)c1ccc(-n2cccc2/C=C/[N+](=O)[O-])cc1	–	–	–	230	–	–
Cc1cc(O)c2c(c1O)C(=O)[C@]13C(=C2O)C(=O)[C@@H]2[C@@H](O)[C@H]1[C@@H]1[C@H](O)[C@H]3C(=O)C3=C(O)c4c(O)cc(C)c(O)c4C(=O)[C@]312	·	–	–	71.0	·	–
COc1cc(C=NNC(N)=S)ccc1OCC(=O)N1CCOCC1	·	–	·	·	·	·
Cc1cc(NC(=O)c2ccc(=O)n(Cc3ccc(F)cc3)n2)no1	·	–	·	·	·	·
CCCC1COC(Cn2cncn2)(c2ccc(Cl)cc2Cl)O1 (stereo not drawn)	–	–	–	134.1	–	–
COc1ccc(OC)c(NS(=O)(=O)Cc2ccccc2)c1	–	·	·	·	·	·
Cc1ccc(N2C(=O)c3ccccc3C2O)nc1 (stereo not drawn)	69.9	·	·	·	·	·
COc1ccc(C(C(=O)NC2CCCCC2)N(C(=O)CCl)c2cccc(Cl)c2)cc1 (stereo not drawn)	119.0	–	–	–	–	–
Cc1cc(OC2CN(C(=O)c3nc4ccccc4s3)C2)cc(=O)o1	·	–	·	·	·	·
O=C(c1cccc(C(F)(F)F)c1)N1CCc2ncncc2C1	·	–	·	·	·	·
CC1(C)Oc2ccc(NC(=O)C3COc4ccccc4O3)cc2O1 (stereo not drawn)	–	–	–	40.7	–	–
COc1cc(/C=N/NC(=Nc2ccc(C)cc2)c2nc3ccccc3s2)ccc1O	–	·	77.0	–	–	–
SMILES	BJeLR lethal	SSB-PriA inh	PrP UTR inh	PfHsp40 yeast	PrPC surface inh	Y pestis TopoI
Cc1cc(O)c(C(C)C)cc1NC(=O)Nc1ccc([N+](=O)[O-])cc1	·	–	–	–	–	–
COc1ccc(C)c2sc(N(CCN3CCOCC3)C(=O)c3ccc(C)c(C)c3)nc12	·	–	·	·	·	·
Cc1ccc(C(C)C)cc1NC(=O)Nc1ccc([N+](=O)[O-])cc1	–	–	–	150.7	–	–
O=C(c1n[nH]nc1-c1cccc(Cl)c1)N1CCSCC1	·	–	·	·	·	·
c1ccc(-c2ccnc(-c3ccccn3)n2)nc1	·	145.5	·	·	·	·
COc1cccc(/C=C2\SC(=S)N(CCCC(=O)Nc3cc(C)on3)C2=O)c1	100.0	–	–	–	–	–
C[C@]12C=CC(=O)C=C1CC[C@@H]1[C@@H]2CC[C@]2(C)C(=O)CC[C@@H]12	·	–	–	48.1	–	–
O=S(=O)(NCCn1ccnc1-c1ncccn1)c1ccc(OC(F)(F)F)cc1	·	–	·	·	·	·
CCOC(=O)c1sc(NCc2ccco2)c(-c2nc3ccccc3s2)c1N	–	–	–	–	–	–
